Test results taken from the supplement of paper PMC6555819.

Experiments:
Assay in all cases: PBM binding z-score (relative to random genomic background probes); higher = stronger binding; sequences stand for … in GC…GCGATTGACAGCGTAGAATGAAGG
[1] = test system: RARb homodimer (NR concentration 270 nM)
Procedure, shortened: (§1)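 Random background probes are the reference for binding z-scores. These scores derive from regression-normalized fluorescence on custom Agilent 4×180K protein-binding microarrays incubated 1 h with ligand-free nuclear receptor dimers. Binding was detected with antibodies against each partner (one per run).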

[2] = test system: RARg:RXRa (NR concentration 270 nM, RXRa partner concentration 90 nM)
Procedure, shortened: as §1

[3] = test system: RARg homodimer (NR concentration 270 nM)
Procedure, shortened: as §1

[4] = test system: RXRa DBDmut IVT, anti-RXR (DBD mutation: RXRa K156A/R161A, NR concentration 90 nM)
Procedure, shortened: as §1

[5] = test system: RXRa homodimer (NR concentration 180 nM)
Procedure, shortened: as §1

[6] = test system: THRa:RXRa (NR concentration 90 nM, RXRa partner concentration 90 nM)
Procedure, shortened: as §1

[7] = test system: THRa homodimer (NR concentration 90 nM)
Procedure, shortened: as §1

[8] = test system: VDR:RXRa (NR concentration 270 nM, RXRa partner concentration 90 nM)
Procedure, shortened: as §1

[9] = test system: VDR homodimer (NR concentration 270 nM)
Procedure, shortened: as §1

| Sequence | PBM binding z-score [1] | PBM binding z-score [2] | PBM binding z-score [3] | PBM binding z-score [4] | PBM binding z-score [5] | PBM binding z-score [6] | PBM binding z-score [7] | PBM binding z-score [8] | PBM binding z-score [9] |
| --- | --- | --- | --- | --- | --- | --- | --- | --- | --- |
| CGTCCAAGGTCAGAGAGGTCAGCGAATGCCGAGT | 5.53 | 6.82 | 7.65 | 3.12 | 6.52 | 4.47 | 2.86 | 7.48 | 5.7 |
| ACAGACAGGTGATTGAAGGTAACTCAGCTGGACG | -0.184 | 0.204 | 0.419 | -0.0738 | 0.195 | 1.92 | -0.247 | -0.21 | -0.308 |
| CCTTACGGGTCACTGACAGGTTACAGCATTTGGA | 3.43 | 6.18 | 4.87 | 1.94 | 5.36 | 3.08 | 0.386 | 3.76 | 1.01 |
| CCGAGTAAGTTATGGGGCATTCAGGCAACGGTGA | 0.181 | -0.241 | -0.0978 | 0.0937 | -0.299 | 0.0579 | -0.117 | -0.346 | -0.0157 |
| CGTCAAAGTTCAACTAAGGTAACGTACAGCACGC | 4.47 | 6.1 | 6.82 | 4.86 | 5.14 | 5.27 | 2.13 | 4.64 | 4.15 |
| GCTAGCAGGCTATTTGGGTCACTCAATGACGGGC | 1.63 | 0.682 | 0.795 | -0.21 | 0.76 | 1.81 | 0.905 | 0.0221 | -0.158 |
| GATTGTAGATCAAGGTTAAGAAAGACTAAGCTAA | -0.213 | 0.14 | 0.339 | -0.224 | 0.781 | 0.867 | -0.616 | 0.0632 | -0.0253 |
| TCTTGTAGATCAAAGGTTAAGCAAGCCGAAGCCT | 1.9 | 1.98 | 0.759 | 0.824 | 3.56 | 1.51 | -0.503 | 1.65 | -0.138 |
| ACCAGTTGGTCAGCTGAGGTCACACACAATTCGG | 4.44 | 4.2 | 4.52 | 1.29 | 4.27 | 5.07 | 5 | 4.45 | 3.47 |
| GCATATAGGTAATAAAAGGTGAAAGTCCGATTGT | 1.63 | 0.972 | 0.621 | 0.496 | 1.53 | 2.61 | -0.141 | 0.675 | 0.166 |
| TCTTGTAGATCAGCAGGTTAAGCAAGCTGGCCAA | -0.0177 | -0.192 | -0.525 | 0.455 | 0.213 | -0.00536 | -0.897 | 0.275 | -0.751 |
| TCTAGTTGGCCACGGAGGTCACACACGACGGGTA | 3.85 | 3.98 | 3.67 | 0.683 | 4.31 | 3.48 | 2.53 | 3.97 | 1.99 |
| TCTTGTAGATCAAAGGTTAAGAAAGCCGAAGCCT | 1.36 | 1.68 | 0.776 | 0.652 | 3.27 | 1.27 | -0.357 | 1.37 | -0.0957 |
| CGTCCAAGGTCATAGGAGGTGAGTGAAGACAGAT | 4.33 | 5.74 | 5.64 | 3.53 | 5.36 | 5.3 | 2.93 | 4.7 | 2.82 |
| CAAACTAGGTCACAGAGGTCAAAGTGCGTGCGTA | 5.64 | 7.46 | 7.84 | 3.65 | 7.66 | 4.92 | 3.02 | 8.02 | 6.01 |
| ATCTCTAGGCAAAGATAGTTCAGTGAATGCAAAT | 0.533 | 0.288 | 0.586 | -0.0612 | -0.0781 | 0.0396 | -0.577 | -0.11 | 0.0259 |
| CCGACTGGGGCAAGGTTACGATAACGCACAGCCA | 1.22 | 1.18 | 1.56 | -0.192 | 1.47 | 1.28 | 0.056 | 0.0294 | -0.241 |
| TCTCGGAGAACACGAAGGTCAGAGCTTTCCAGAG | 2.86 | 1.7 | 1.58 | 0.25 | 1.61 | 1.18 | -0.552 | 0.885 | -0.097 |
| CGTCCAAGGTCATGGTCAGTGAAAGAGACTCGAA | 4.01 | 6.19 | 6.11 | 3.84 | 5.98 | 3.92 | 2.89 | 4.3 | 2.52 |
| GCGACTGGGGCATCAGAAGGTTACCATAACTTAA | 1.73 | 1.74 | 1.06 | 0.112 | 0.743 | 1.24 | -0.47 | 0.169 | -0.299 |
| TCTGCTAGGTCAGTTGGTTAGCTAACGAGCTGCC | 2.11 | 2.15 | 2.76 | 0.517 | 0.728 | 1.15 | -0.142 | 0.227 | -0.573 |
| TCATATAGGTAATACAGGTCAAAGTCGGCATCTA | 3.29 | 2.91 | 2.37 | 2.04 | 3.63 | 2.71 | 1.24 | 4.07 | 2.13 |
| TTACCAAGGTGAAGGTAGTTGATCCCTCTGTAGA | 0.8 | 0.328 | 0.323 | -0.443 | 0.761 | 1.84 | 0.575 | 0.0573 | -0.396 |
| CAGCCTTGGTCAGGGCCAGTATAGGAGGAACGTT | 0.149 | -0.144 | 0.23 | -1.06 | -0.491 | -0.654 | -0.63 | -0.707 | -0.985 |
| ATCACTAGGTAACAAGTTCAGTGAAAGAGAGGAC | 1.82 | 1.45 | 1.49 | 1.12 | 0.815 | 1.54 | 0.852 | 1.6 | 2.7 |
| CCTAGTTGGTCAGGAGGTAACACACCGGATATGA | 1.01 | 0.732 | 0.881 | -0.282 | 0.455 | 0.766 | 0.712 | 0.461 | 0.75 |
